According to PubChem BioAssay (NCATS):
Records with an inconclusive call do not appear. Active and inactive are the calls of the source. Calls come from the whole dose curve; as a rule, active = well fitted cell-killing curve with a large enough effect; inconclusive = small, poorly fitted or top-dose-only effect, or effect the other way; inactive = flat fitted curve, though single readings scatter.

Experiments:
Assay in all cases: Primary qHTS to identify gynecologic anti-cancer compounds using libraries of approved drugs and bioactive compounds (AID 1345084); note: nearly all actives have a fitted effect of over 55% in size
[1] = test system: C33A; conditions: Gynecologic cancer cell panel viability, ATPlite luminescence, 48 h; series mostly up to 57.5 µM
Summary of the method: (§1)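 Cells, 1,000 per well, plated 16 h, then exposed 48 h at 37 C to compounds. Viability by ATPlite luminescence after 15 min at room temperature.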

[2] = test system: CASKI; conditions: Gynecologic cancer cell panel viability, ATPlite luminescence, 48 h; series mostly up to 57.5 µM
Summary of the method: as §1

[3] = test system: Es-2; conditions: Gynecologic cancer cell panel viability, ATPlite luminescence, 48 h; series mostly up to 57.5 µM
Summary of the method: as §1

[4] = test system: HeLa; conditions: Gynecologic cancer cell panel viability, ATPlite luminescence, 48 h; series mostly up to 57.5 µM
Summary of the method: as §1

[5] = test system: Hek293T; conditions: Gynecologic cancer cell panel viability, ATPlite luminescence, 48 h, control line for the selectivity index; series mostly up to 57.5 µM
Summary of the method: as §1

[6] = test system: JEG-3; conditions: Gynecologic cancer cell panel viability, ATPlite luminescence, 48 h; series mostly up to 57.5 µM
Summary of the method: as §1

[7] = test system: OV90; conditions: Gynecologic cancer cell panel viability, ATPlite luminescence, 48 h; series mostly up to 57.5 µM
Summary of the method: as §1

[8] = test system: PA-1; conditions: Gynecologic cancer cell panel viability, ATPlite luminescence, 48 h; series mostly up to 57.5 µM
Summary of the method: as §1

[9] = test system: SKOV3; conditions: Gynecologic cancer cell panel viability, ATPlite luminescence, 48 h; series mostly up to 57.5 µM
Summary of the method: as §1

[10] = test system: Tov-21-G; conditions: Gynecologic cancer cell panel viability, ATPlite luminescence, 48 h; series mostly up to 57.5 µM
Summary of the method: as §1

[11] = test system: Tov112D; conditions: Gynecologic cancer cell panel viability, ATPlite luminescence, 48 h; series mostly up to 57.5 µM
Summary of the method: as §1
% is set by controls: 0 for no effect and ±100 for the full control effect.

CCOC(=O)C(CCc1ccccc1)NC1CSC(c2cccs2)CN(CC(=O)O)C1=O (configuration not stated)
inactive: Potency [1] | Potency [2] | Potency [3] | Potency [4] | Potency [5] | Potency [6] | Potency [7] | Potency [8] | Potency [9] | Potency [10] | Potency [11]

CC(C)=CCC/C(C)=C/CC/C(C)=C/COC1OC(COC2OCC(OC3OCC(O)C(O)C3O)C(O)C2O)C(O)C(OC2OC(C)C(OC3OC(C)C(OC4OCC(OC5OC(C)C(O)C(O)C5O)C(O)C4O)C(O)C3O)C(O)C2O)C1O (configuration not stated)
inactive: activity change, negative = cytotoxicity [1] 4.68% [at 6.55 µM] | activity change, negative = cytotoxicity [2] -7.12% [at 6.55 µM] | activity change, negative = cytotoxicity [3] -6.21% [at 6.55 µM] | activity change, negative = cytotoxicity [4] -2.03% [at 6.55 µM] | activity change, negative = cytotoxicity [5] -3.08% [at 6.55 µM] | activity change, negative = cytotoxicity [6] -0.54% [at 6.55 µM] | activity change, negative = cytotoxicity [7] -9.19% [at 6.55 µM] | activity change, negative = cytotoxicity [8] -4.48% [at 6.55 µM] | activity change, negative = cytotoxicity [9] -3.45% [at 6.55 µM] | activity change, negative = cytotoxicity [10] -0.577% [at 6.55 µM] | activity change, negative = cytotoxicity [11] -7.57% [at 6.55 µM]

Cc1cccc(-c2[nH]c(Cc3cccc(C(N)=O)c3)nc2-c2ccc3nccnc3c2)n1
inactive: Potency [1] | Potency [2] | Potency [3] | Potency [4] | Potency [5] | Potency [6] | Potency [7] | Potency [8] | Potency [9] | Potency [10] | Potency [11]

CC1(C)CCCC2(C)C=C(C(=O)O)C(O)CC12 (configuration not stated)
inactive: Potency [1] | Potency [2] | Potency [3] | Potency [4] | Potency [5] | Potency [6] | Potency [7] | Potency [8] | Potency [9] | Potency [10] | Potency [11]

COC(=O)C1=CO[C@@H](O[C@@H]2O[C@H](CO)[C@@H](O)[C@H](O)[C@H]2O)C2C1C(=O)C[C@H]2C (some centres not stated)
inactive: Potency [1] | Potency [2] | Potency [3] | Potency [4] | Potency [5] | Potency [6] | Potency [7] | Potency [8] | Potency [9] | Potency [10] | Potency [11]

C=CCC1=C[C@]2(OC)[C@H](C)[C@@H](c3ccc(O)c(OC)c3)O[C@]2(OC)CC1=O
inactive: Potency [1] | Potency [2] | Potency [3] | Potency [4] | Potency [5] | Potency [6] | Potency [7] | Potency [8] | Potency [9] | Potency [10] | Potency [11]

CC1(C)CC[C@]2(C(=O)O[C@@H]3O[C@H](CO)[C@@H](O)[C@H](O)[C@H]3O)CC[C@]3(C)C(=CCC4[C@@]5(C)CC[C@H](O[C@@H]6O[C@H](C(=O)O)[C@@H](O)[C@H](O)[C@H]6O)C(C)(C)C5CC[C@]43C)C2C1 (some centres not stated)
inactive: activity change, negative = cytotoxicity [1] 3.23% [at 11.6 µM] | activity change, negative = cytotoxicity [2] -0.46% [at 11.6 µM] | activity change, negative = cytotoxicity [3] 6.53% [at 11.6 µM] | activity change, negative = cytotoxicity [4] 7.58% [at 11.6 µM] | activity change, negative = cytotoxicity [5] 5.45% [at 11.6 µM] | activity change, negative = cytotoxicity [6] 7.56% [at 11.6 µM] | activity change, negative = cytotoxicity [7] -4.22% [at 11.6 µM] | activity change, negative = cytotoxicity [8] 9.38% [at 11.6 µM] | activity change, negative = cytotoxicity [9] 0% [at 11.6 µM] | activity change, negative = cytotoxicity [10] 5.62% [at 11.6 µM] | activity change, negative = cytotoxicity [11] 11.2% [at 11.6 µM]

COC(=O)C1(C)CCC2(C(=O)O)CCC3(C)C(=CCC4C5(C)CC(O)C(OC6OCC(O)C(O)C6O)C(C)(CO)C5CCC43C)C2C1 (configuration not stated)
inactive: Potency [1] | Potency [2] | Potency [3] | Potency [4] | Potency [5] | Potency [6] | Potency [7] | Potency [8] | Potency [9] | Potency [10] | Potency [11]

COC(=O)C1=CO[C@@H](O[C@@H]2O[C@H](CO)[C@@H](O)[C@H](O)[C@H]2O)[C@@H]2C(CO)=CC[C@]12O
inactive: Potency [1] | Potency [2] | Potency [3] | Potency [4] | Potency [5] | Potency [6] | Potency [7] | Potency [8] | Potency [9] | Potency [10] | Potency [11]

CC(C)(O)C1CCC(C)(C2CCC3(C)C4CCC5C(C)(C(=O)OC6OC(CO)C(O)C(O)C6O)C(O)CC(O)C56CC46CCC23C)O1 (configuration not stated)
inactive: Potency [1] | Potency [2] | Potency [3] | Potency [4] | Potency [5] | Potency [6] | Potency [7] | Potency [8] | Potency [9] | Potency [10] | Potency [11]

COc1ccc(C(=O)C2CCN(CC(=O)N(Cc3nc4c(c(=O)[nH]3)COCC4)CC3CC3)CC2)cc1
inactive: Potency [1] | Potency [2] | Potency [3] | Potency [4] | Potency [5] | Potency [6] | Potency [7] | Potency [8] | Potency [9] | Potency [10] | Potency [11]

CN(C)C(=O)NC1CCC(CCN2CCN(c3cccc(Cl)c3Cl)CC2)CC1 (configuration not stated)
inactive: activity change, negative = cytotoxicity [1] 1.34% [at 11.6 µM] | activity change, negative = cytotoxicity [2] 13.5% [at 11.6 µM] | activity change, negative = cytotoxicity [3] 5.23% [at 11.6 µM] | activity change, negative = cytotoxicity [4] -0.835% [at 11.6 µM] | activity change, negative = cytotoxicity [5] 12% [at 11.6 µM] | activity change, negative = cytotoxicity [6] 8.74% [at 11.6 µM] | activity change, negative = cytotoxicity [7] 0.264% [at 11.6 µM] | activity change, negative = cytotoxicity [8] 1.34% [at 11.6 µM] | activity change, negative = cytotoxicity [9] 0.966% [at 11.6 µM] | activity change, negative = cytotoxicity [10] 4.37% [at 11.6 µM] | activity change, negative = cytotoxicity [11] 2.02% [at 11.6 µM]
